# Source: the supplement of paper PMC8866396
# ± gives the standard deviation of the averaged measurements.
# Test system: IL-6-GFP PC-9
# Assay: cell viability (CCK-8 OD) relative to DMSO control (fraction of control); higher = more viable cells
# Conditions: compound concentration: 10 uM; treatment time: 48 h
# Summary of the method: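 PC-9 and PC-9GR lung cancer cells carrying a lentiviral construct that overexpresses IL-6-GFP were seeded in 96-well plates at 3000 cells/well. Every compound in a purchased 510-compound library was applied at a final 10 μM for 48 h, and a parallel set of plates was kept for GFP imaging. Cell viability was read by CCK-8 absorbance, taking each well's optical density as a ratio to the vehicle control well. Two independent replicates were run.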
row,SMILES,cell viability
1,Cc1c(-c2ccc(O)cc2)n(Cc2ccc(OCCN3CCCCCC3)cc2)c2ccc(O)cc12.Cl [Bazedoxifene HCl],0.51 ± 0.077
2,CCc1ccc(Cc2ccc3c(c2)C2(OC3)OC(CO)C(O)C(O)C2O)cc1.O (stereo unspecified) [Tofogliflozin(CSG 452)],1.02 ± 0.25
3,"CC(Nc1ncnc2[nH]cnc12)c1cc2cccc(Cl)c2c(=O)n1-c1ccccc1 (stereo unspecified) [Duvelisib (IPI-145, INK1197)]",1.1 ± 0.12
4,CC(C(=O)O)c1ccc(C(=O)c2ccccc2)s1 (stereo unspecified) [Tiaprofenic acid],1.04 ± 0.17
5,O=c1ccc2ccc(O)c(O)c2o1 [Daphnetin],1.17 ± 0.18
6,CC(C)Cc1ccc(C(C)C(=O)OCc2ccccn2)cc1 (stereo unspecified) [Ibuprofen piconol],1.17 ± 0.096
